Calls of active or inactive are those of the source. Rule for the calls: active = hit-call score of the fitted dose curve at least 0.9, where 1 is the maximum; inactive = score below 0.9.
Assay: ATG_TAL_CIS: Attagene CIS-FACTORIAL HepG2 Assay for human TAL Basal Promoter (AID 2282966);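 note: background control endpoint measuring basal TAL promoter reporter mRNA not a specific factor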
Conditions: HepG2 Attagene cis-factorial TAL promoter reporter; actives raise or lower the signal
Method in brief: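 HepG2 cells transiently transfected with multiplexed cis-promoter reporter units, dosed 24 h. Reporter mRNA quantified by RT-PCR, 6-FAM labelling, HpaI digestion and capillary electrophoresis; TAL basal promoter serves as background control, fitted bidirectionally versus DMSO.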
In the case of `CC[C@H](C)[C@H]1O[C@]2(C=C[C@@H]1C)C[C@@H]1C[C@@H](C/C=C(\C)[C@@H](O[C@H]3C[C@H](OC)[C@@H](O[C@H]4C[C@H](OC)[C@@H](NC)[C@H](C)O4)[C@H](C)O3)[C@@H](C)/C=C/C=C3\CO[C@@H]4[C@H](O)C(C)=C[C@@H](C(=O)O1)[C@]34O)O2`, the outcome is reported as “inactive”. In the case of `CON=C(C(=O)OC)c1ccccc1CON=C(C)c1cccc(C(F)(F)F)c1`, the AC50 is reported as 13 µM (active). In the case of `CC(COc1ccc(Oc2ccccc2)cc1)Oc1ccccn1` (stereo not given), the outcome is reported as “inactive”. In the case of `CCCCN(CC)c1c([N+](=O)[O-])cc(C(F)(F)F)cc1[N+](=O)[O-]`, the outcome is reported as “inactive”. With `CCc1cnc(C2=NC(C)(C(C)C)C(=O)N2)c(C(=O)O)c1` (stereo not given) the outcome was “inactive”. In the case of `COc1cc(OC)nc(Sc2cccc(Cl)c2C(=O)O)n1`, the outcome is reported as “inactive”. With `COP(=O)(NC(C)=O)SC` (stereo not given) the outcome was “inactive”. For `COP(=O)(OC)SCn1c(=O)oc2cc(Cl)cnc21`, the outcome was “inactive”. With `CC(C)N(C(=O)SCC(Cl)=C(Cl)Cl)C(C)C` the outcome was “inactive”. In the case of `Cc1cc(C2CC2)nc(Nc2ccccc2)n1`, the outcome is reported as “inactive”. For `C#CC(C)(C)NC(=O)c1cc(Cl)cc(Cl)c1`, the outcome was “inactive”. For `Cc1ccn2nc(S(=O)(=O)Nc3c(F)cccc3F)nc2n1`, the outcome was “inactive”. For `CCc1cccc(C)c1N(C(=O)CCl)C(C)COC` (stereo not given), the outcome was “inactive”. For `CCc1cccc(CC)c1N(COC)C(=O)CCl`, the outcome was “inactive”. In the case of `CCOP(=O)(SC(C)CC)N1CCSC1=O` (stereo not given), the outcome is reported as “inactive”. In the case of `CCOP(=S)(Oc1cnc(C(C)(C)C)nc1)OC(C)C` (stereo not given), the outcome is reported as “inactive”. For `CCCSP(=O)(OCC)Oc1ccc(Br)cc1Cl` (stereo not given), the outcome was “inactive”. For `Nc1c(Cl)cc([N+](=O)[O-])cc1Cl`, the outcome was “inactive”. With `CCCSP(=O)(OCC)SCCC` the outcome was “inactive”. In the case of `O=[N+]([O-])c1cc(C(F)(F)F)c(Cl)c([N+](=O)[O-])c1Nc1ncc(C(F)(F)F)cc1Cl`, the outcome is reported as “inactive”. For `CCC(CC)Nc1c([N+](=O)[O-])cc(C)c(C)c1[N+](=O)[O-]`, the outcome was “inactive”. With `CNc1cnn(-c2cccc(C(F)(F)F)c2)c(=O)c1Cl` the outcome was “inactive”. For `CNC(=O)Oc1cccc2c1OC(C)(C)O2`, the outcome was “inactive”. With `CCOP(=S)(OCC)OC(Cl)C(Cl)(Cl)Cl` (stereo not given) the outcome was “inactive”. For `CCC(=O)Nc1ccc(Cl)c(Cl)c1`, the outcome was “inactive”. In the case of `CSc1nc(NC(C)C)nc(NC(C)C)n1`, the outcome is reported as “inactive”. With `CCOP(=O)(NC(C)C)Oc1ccc(SC)c(C)c1` (stereo not given) the outcome was “inactive”. For `CCCOc1nn(C(=O)NS(=O)(=O)c2ccccc2C(=O)OC)c(=O)n1C`, the outcome was “inactive”. For `CCCCSP(=O)(SCCCC)SCCCC`, the AC50 was 13 µM (active). For `N#CSCSC#N`, the outcome was “inactive”. With `C#CCC1=C(C)C(OC(=O)C2C(C=C(C)C)C2(C)C)CC1=O` (stereo not given) the AC50 was 88.4 µM (active). With `COP(=O)(OC)C(O)C(Cl)(Cl)Cl` (stereo not given) the outcome was “inactive”. For `CC1(C(=O)Nc2ccc(O)c(Cl)c2Cl)CCCCC1`, the outcome was “inactive”. For `CNC(=O)ON=C(SC)C(=O)N(C)C`, the outcome was “inactive”. For `CCCCOC(=O)[C@@H](C)Oc1ccc(Oc2ccc(C#N)cc2F)cc1`, the outcome was “inactive”.

From PubChem BioAssay (EPA / NIEHS)
